# Source: PubChem BioAssay AID2216 (Broad Institute, 2009)
# The campaign covered roughly 300,000 compounds. About 3,300 (1.1%) were called active. Roughly 6% stayed inconclusive and do not appear here.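 How the source made its calls: active means more than half of the replicate wells show a fall in the fluorescence ratio signal beyond about 16% (limit read from the data, passing the limit was not always enough); inconclusive means exactly half of the replicate wells pass the set limit; inactive means fewer than half of replicates pass the limit.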 The list comes from a sample in which actives are over-represented; it also holds similar structures and randomly drawn compounds.
# Test system: Ran GTPase (GTP-bound) - importin-beta complex
# Experiment: inhibitors of RanGTP-importin-beta interaction, primary screen, biochemical, FRET, CFP-Ran, YFP-importin-beta, homogeneous (AID 2216);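 further: 0% = DMSO wells and 100% = Ran loaded with GDP instead of GTP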
# Settings: cell-free CFP-Ran/YFP-importin-beta FRET ratio; active compounds read high; concentration not given here
row,SMILES,inhibition
1,CCOc1ccc(CCNC(=O)COC(=O)C2CCN(c3ccc(C(F)(F)F)cn3)CC2)cc1OCC,0.153% (inactive)
2,CCOCCCNc1c(CC)c(C)c(C#N)c2nc3ccccc3n12,10.7% (inactive)
3,COc1ccc(CCn2c(=N)c(C(=O)NCC3CCCO3)cc3c(=O)n4cccc(C)c4nc32)cc1OC (stereo not given),0.0539% (inactive)
4,COc1ccc(-c2csc3ncnc(N4CCN(S(=O)(=O)c5cccc(F)c5)CC4)c23)cc1,-3.81% (inactive)
5,COc1ccc(-c2cc(C(=O)Nc3ccccc3O)c3ccccc3n2)cc1,5.76% (inactive)
6,CCCc1ccc(-c2c(C)sc(NC(=O)c3ccnn3C)c2C#N)cc1,69.5% (active)
7,CCN1CC=C2C(C#N)=C(N)C(C#N)(C#N)[C@H](c3ccoc3)[C@H]2C1,47.8% (active)
8,COc1ccc(NC(=O)CCC(=O)N2CCN(S(=O)(=O)c3ccc(C)cc3)CC2)c(OC)c1,2.41% (inactive)
9,Cc1nc2ccccc2c(=O)n1-c1ccc(F)c(NC(=O)c2cccs2)c1,7.77% (inactive)
10,CS(=O)(=O)N(CC(=O)N1CCc2ccccc2C1)c1ccc(Br)cc1,0.322% (inactive)
11,Cc1ccc2[nH]c3c(c2c1)CN(C(=O)CN1CCN(c2ccccc2)CC1)CC3,-23.4% (inactive)
12,COc1ccc(C2=NN(C(=O)CSc3nc(=O)n4ccc(C)cc4n3)C(c3ccc(C)cc3)C2)cc1 (stereo not given),3.51% (inactive)
13,CCOC(=O)/C(C#N)=C/c1ccc(N2CCCCC2)cc1,91% (active)
14,Cc1sc2nc(CSCC(=O)NC3CCCCC3)[nH]c(=O)c2c1C,1.87% (inactive)
15,O=C(NNC(=O)c1ccc(-c2ccccc2)cc1)Nc1ccccc1,2.69% (inactive)
16,CCCN1CC=C2C(C#N)=C(N)C(C#N)(C#N)C(c3cc(OC)ccc3OC)C2C1 (stereo not given),36.6% (active)
17,C/C=C/c1ccc(OCC(=O)OCC(=O)Nc2c(C)nn(-c3ccccc3)c2C)c(OC)c1,1.88% (inactive)
18,CCN1C(=O)[C@@H]2[C@@H](c3ccc(-c4cccc(Cl)c4)cc3)N3CCC[C@@]3(C(=O)OC)[C@@H]2C1=O,0.656% (inactive)
19,O=C(NCc1cccnc1)c1cc(S(=O)(=O)N2CCOCC2)c(Cl)cc1Cl,-0.678% (inactive)
20,CCOc1ccc(NC(=O)[C@H](C)NC(=O)C2CC(=O)N(c3ccc(OC)cc3)C2)cc1 (stereo not given in full),2.72% (inactive)
21,CCN(CC)c1ccc2cc(C(N)=O)/c(=N\NC(=O)c3ccncc3)oc2c1,135% (active)
22,CCCCCN(C(=O)CCC(=O)OCC(=O)NC1CCC(C)CC1)c1c(N)n(CCCC)c(=O)[nH]c1=O (stereo not given),10.6% (inactive)
23,CCN1C(=O)[C@H]2[C@@H](c3ccc(-c4ccc(F)cc4)cc3)N[C@@](Cc3ccccc3)(C(=O)OC)[C@H]2C1=O,-2.12% (inactive)
24,COc1ccc(/C=C(\C#N)C(=O)ONC2=NCCCCC2)cc1,2.96% (inactive)
25,CN(C)CCCNC(=O)c1ccc2[nH]c3ccccc3c2c1,-2.02% (inactive)
